Most compounds without a hit are left out; they make up all but 0.24% or so of the library.
hcGAS lum: blocks human cGAS activity; AID 1259398; inhibition, % at 12.5 µM; recombinant h-cGAS, ATP depletion, Kinase-Glo luminescence; Q8N884; 0.081% of 290,000 active;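 note: 0% = vehicle reaction and 100% = reaction without DNA for no activity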
mcGAS inh: inhibitors of mouse cGAS; recombinant cGAS, Kinase-Glo ATP depletion luminescence; inhibition, % at 12.5 µM; 0.15% of 160,000 active; AID 1259399;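 note: 0% = negative control wells and 100% = reference inhibitor with no enzyme activity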
Target sequence (Q8C6L5 whole entry, looked up): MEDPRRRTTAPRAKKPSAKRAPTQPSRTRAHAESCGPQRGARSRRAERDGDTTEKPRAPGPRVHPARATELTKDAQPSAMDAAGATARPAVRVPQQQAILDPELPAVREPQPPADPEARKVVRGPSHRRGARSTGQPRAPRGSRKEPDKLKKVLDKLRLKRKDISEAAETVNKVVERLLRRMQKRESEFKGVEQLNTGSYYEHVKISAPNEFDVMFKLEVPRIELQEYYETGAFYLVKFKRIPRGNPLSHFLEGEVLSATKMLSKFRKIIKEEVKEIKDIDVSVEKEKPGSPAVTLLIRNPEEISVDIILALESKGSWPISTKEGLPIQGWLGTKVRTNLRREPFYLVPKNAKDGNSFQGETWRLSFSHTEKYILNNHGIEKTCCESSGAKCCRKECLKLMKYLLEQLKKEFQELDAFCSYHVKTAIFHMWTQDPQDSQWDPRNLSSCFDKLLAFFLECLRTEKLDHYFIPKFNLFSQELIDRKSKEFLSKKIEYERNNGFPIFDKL
NPYLR7 ag: activates Aedes aegypti NPYLR7 receptor; HEK293T NPYLR7/Galpha15, GCaMP6s calcium fluorescence; activation, % at 10 µM; 0.15% of 270,000 active; in the data active = activation above about 40%;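 note: 0% = vehicle and 100% = reference agonist at the receptor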
* marks the source's active call; other numbers are inactive results; nt = no result given; ! = not active in a repeat. Cut-off read from the data, not from the text of the source, unless noted: active = inhibition above about 40%; inactive = the rest.

SMILES	hcGAS lum	mcGAS inh	NPYLR7 ag
O=C(N/N=C\c1coc2ccccc2c1=O)c1cccnc1	-4	-5	-3
COc1ccc(C=C(C#N)C(=O)c2ccc(OC)cc2)cc1	3	38	1
CCc1nc(N(CCC(=O)N2CCCC2)Cc2ccccc2)c2ccccc2n1	-6	-4	4
COc1cc(=O)n(-c2ccc(F)cc2)nc1C(=O)Nc1ccccc1C(N)=O	-1	0	-6
Cc1sc2ncnc(N/N=C\c3ccccc3O)c2c1C	-8	nt	6
Cc1cc(Br)cc2c1=NC(=O)C=2c1sc(=S)[nH]c1O	5	94*	-2
O=c1c(-c2ccccc2)coc2cc(O)cc(O)c12	70*	nt	-11
COc1ccc(-c2nnc(C[C@@H]3C[C@@H](C(C)C)[C@H](CNc4ccccn4)C=C3C)o2)cc1	-4	-4	-10
COc1ccc(-c2cc3ccc4c(c3oc2=O)CN(Cc2cccnc2)CO4)c(OC)c1	1	0	-3
COCC1CN(C2CCC2)CC12CCN(C(=O)C1(c3ccccc3)CC1)CC2 (configuration not stated)	-18	-6	nt
COc1ccc(CCNC(=O)c2c(C)noc2-c2cccs2)cn1	1	68*	4
COc1cc(C=NNC(=O)c2ccccc2O)cc(Br)c1O	0	nt	0
N#C/C(=C\c1ccc(O)c(O)c1)C(=O)c1ccc(O)c(O)c1	19	15	16
N#CC(C#N)=C1C=C2C=C(N3CCc4ccccc4C3)CCC2CC1 (configuration not stated)	-4	nt	87*
CCN(CC)CC(=O)N1N=C(c2ccc(Cl)cc2)CC1c1ccco1 (configuration not stated)	5	-3	-2
Cc1cc(C=C2Sc3ccccc3N2C)cc(C)[n+]1Cc1ccncc1	1	-2	51*
Cc1ccc2oc(-c3ccc(NC(=O)c4ccc(Cl)c([N+](=O)[O-])c4)cc3)nc2c1	0	-5	16
CCOc1cc2c(cc1C=C(C#N)C#N)OC(C)C2 (configuration not stated)	-5	nt	95*
OCC1(Cc2cccc(C(F)(F)F)c2)CCN(Cc2nc3ccc(F)cc3[nH]2)CC1	-1	nt	nt
CCC1CN(C(=O)c2cnn(-c3cccc(C(F)(F)F)c3)c2C)CCO1 (configuration not stated)	-4	nt	10
COC(=O)c1c(C)cc(OC(=O)c2c(C)cc(O)c(C=O)c2O)c(C)c1O	-4	-4	nt
Nc1c2c(nc3ccccc13)CCCC2	-2	-3	-5
CN(C)Cc1c2ccccc2cc2ccccc12	1	nt	2
Fc1ccccc1C1c2cccn2CCCN1Cc1cccc(C(F)(F)F)c1 (configuration not stated)	-5	-5	7
CC(C)NC[C@@H](O)c1ccc(O)c(O)c1	-8	-6	32
SMILES	hcGAS lum	mcGAS inh	NPYLR7 ag
Cc1cc(C(=O)NC(c2ccccc2)c2ccccc2)n2nc(C(C)(C)C)cc2n1	-3	59*	21
COc1ccc(OC)c(CCNc2nc3cnc(-c4ccc(Cl)cc4)cc3n2C)c1	-6	-7	83*
Cc1nc2nc(-c3cccc(Cl)c3)cc(C(=O)O)c2[nH]1	-5	-2	-2
NC(=O)CNC(=O)CCCOc1ccc(F)cc1F	-4	nt	2
CCOCCCN(CC(=O)N1CCc2sccc2C1c1ccccc1C)C(=O)C(Cl)c1ccccc1 (configuration not stated)	4	0	nt
O=C1OC(c2ccc(Cl)cc2)=N/C1=C\C(Cl)=C\c1ccccc1	-2	nt	-1
CC(C)Nc1ccc(NS(=O)(=O)NCc2ccccc2)cn1	-8	nt	63*
CCc1nc2ccc(C(=O)NC3CCN(C)CC3)cn2c1N(C)Cc1cc2ccccc2s1	-4	-3	13
CCCNC(=O)c1ccc(NC(=O)CC2CCCO2)cc1Cl (configuration not stated)	12	nt	4
CCN=c1cc2oc3cc(NCC)c(C)cc3c(-c3ccccc3C(=O)OCC)c-2cc1C	-29	-20	159*
Nc1ncn([C@@H]2O[C@H](CO)[C@@H](O)[C@H]2O)c(=O)n1	4	-4	46*!
CC(C)(C)n1nc2c(c1NC(=O)/C=C/c1ccccc1)CSC2	3	2	2
COCCN=c1scc(-c2ccc(OC(F)F)cc2)n1N=C(C)c1ccc2c(c1)OCO2	-2	nt	-8
CCCCC(CC)CCC(CC(C)C)OS(=O)(=O)O (configuration not stated)	42*	nt	-5
CCOc1cc(-c2nn(CN3CCOCC3)c(=S)o2)cc(OCC)c1OCC	4	nt	3
CC(=O)c1c[nH]c(C(=O)NC2(C)CCS(=O)(=O)C2)c1 (configuration not stated)	3	nt	2
CCn1cc(C(CC(=O)N2CCN(Cc3ccc4c(c3)OCO4)CC2)c2cc(OC)cc(OC)c2)c2ccccc21 (configuration not stated)	-13	74*	nt
CCn1cc(C(=O)N2CCN(C(=O)c3cc4ccccc4o3)CC2)c2nn(-c3ccccc3)c(=O)c-2c1	-6	-8	4
O=C1NC(=S)SC1=Cc1ccc(F)cc1	15	38	2
COc1ccc(C(=O)N2CCN(C(C(=O)Nc3cc(OC)cc(OC)c3)C3CCCC3)CC2)cc1 (configuration not stated)	-8	-6	-1
Cc1ccc(NC(=O)N(CC(=O)N(Cc2ccc(F)cc2)Cc2ccc(C)o2)CC2CCCO2)c(C)c1 (configuration not stated)	89*	-4	-4
O=C(NCc1cccnc1N1CCOCC1)c1cccc2nccnc12	1	nt	-2
O=C(CN1CCc2ccccc2C1)NCC1CCN(c2ccccc2)C1 (configuration not stated)	-13	nt	-2
CSc1nc2ccccc2n1CC(=O)Nc1ccc(Cl)c(S(=O)(=O)N2CCOCC2)c1	-8	-9	nt
CC(C(=O)O)N1C(=O)/C(=C\c2ccc(O)cc2)SC1=S (configuration not stated)	0	2	62*
SMILES	hcGAS lum	mcGAS inh	NPYLR7 ag
Cc1ccc(C(=O)n2cc(-c3cccc(Cl)c3)c(N)n2)cn1	-7	-15	15
COc1ccc(CC(=O)Nc2c(-c3cccc(OC)c3)nc3ccccn23)cc1	-7	-7	-2
Cc1ccc(N(C)C(=O)Cc2ccc3ccccc3c2)cc1	-5	nt	-9
Cn1c(C(C#N)=Cc2c(F)c(F)c(F)c(F)c2F)nc2ccccc21	0	nt	142*
Cc1nonc1CN(C)Cc1cn(-c2ccccc2)nc1-c1ccc2c(c1)OCO2	-2	-14	7
COc1cc(C=C(C#N)S(=O)(=O)c2ccc(Cl)cc2)cc(Cl)c1O	-1	nt	118*
N#CC(C#N)=Cc1cn(-c2ccccc2)nc1-c1cc2ccccc2o1	0	nt	-9
CC(=O)Nc1ccc(S(=O)(=O)Oc2ccc(Cl)cc2CN(C(=O)c2ccccc2Cl)C2CC2)cc1	1	-4	4
S=c1oc(-c2sc3ccccc3c2Cl)nn1CN1CCOCC1	43*	24	2
COc1c(O)cc2c(=O)oc3c(OC)c(O)cc4c(=O)oc1c2c34	75*	8	4
CSc1ccc(C2CC(c3cccs3)=Nc3ncnn32)cc1 (configuration not stated)	-5	nt	124*
CCC1=NN2C(=N)/C(=C\c3ccc(OC)c(OC)c3OC)C(=O)N=C2S1	-2	44*	-2
CN1CCN(C(=O)/C=C/c2ccc(Cl)cc2Cl)CC1	-2	-6	-3
CCc1nn(C(C)C(=O)NC(C)CCc2ccco2)c(=O)c2cc3occc3n12 (configuration not stated)	-4	-3	68*

Screening results deposited in PubChem by Fisher Drug Discovery Resource Center.
